The text below walks through data of PubChem BioAssay AID624351 (Southern Research Specialized Biocontainment Screening …, 2012).

In all, about 2,400 compounds went through this assay and about 1,400 (58%) were called active. So high a share suggests a set chosen from earlier hits. This is one part of the list. Values without a mark were called inactive.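 How the source made its calls: active means inhibition of 30% or more at any tested dose; inconclusive means primary hits over the limit that were never retested; inactive means the rest.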

The experiment is described as follows: ADP Hunter readout inhibition without MgcRacGAP – biochemical, coupled enzyme counter-screen, artefact control for MgcRacGAP inhibitor project, dose response (AID 624351).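 Further: signal is the ADP detection kit reading of free GDP without any GAP enzyme.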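 On inhibition: 0% = median positive control wells and 100% = median negative control wells.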 As to conditions: fluorescence, no MgcRacGAP; series mostly up to 80 µM; inhibition: at the top concentration.
With `COC(=O)c1ccc2c(c1)C(C)(C)C(/C=C/c1ccc(O)cc1)=[N+]2C`, the “inhibition” value was 17.5%.
Take `CC[n+]1c(/C=C/N(C)c2ccccc2)oc2ccc(Cl)cc21`: the “inhibition” value was 9.46%.
For `CCOc1cc(/C=N/NC(=O)c2ccc(=O)n(C)c2)ccc1O`, the IC50 was 60.4 µM (active).
For the compound `COc1cc(/C=N/n2c(C)nc3ccccc3c2=O)ccc1O`, the IC50 is 43.1 µM (active).
In the case of `CCN(CC)c1ccc(NC(=O)c2ccc3c(c2)OCO3)cc1`, the IC50 was 66.8 µM (active).
In the case of `O=C(NC(=S)Nc1ccc(O)cc1)C1CCCC1`, the half-maximal inhibitory concentration (IC50) was 31.8 µM (active).
Regarding `Cc1[nH]n(-c2cccc(Cl)c2)c(=O)c1-c1ccc(Cl)cc1`, the IC50 was 77.2 µM (active).
Take `CCOC(=O)c1c(N)sc2c(O)c(Br)ccc12`: the IC50 was 58.1 µM (active).
Regarding `O=C1c2ccccc2C(=O)N1/N=C/c1ccc(O)c(O)c1`, the IC50 is 33.2 µM (active).
Consider `OCCN(C=NC1=NN(c2cccc(C(F)(F)F)c2)CC1)CCO`, for which the IC50 is 42.2 µM (active).
On the same count and under the same terms, in the case of `O=c1/c(=C/c2ccc(O)cc2)sc2n1CCCN=2` it was 21.7 µM (active); in that of `CC(NS(=O)(=O)c1ccc(Cl)cc1)C(=O)OCC(=O)Nc1ccc(N(C)C)cc1` (stereo not given), 70.6 µM (active).
As to `CCOc1ccc(CN2CCN(S(=O)(=O)c3ccc(NC(C)=O)cc3)CC2)cc1`, the “inhibition” value is 10.9%.
Regarding `Cc1ccc(C(=O)Oc2csc(=S)n2C(=O)c2ccc(C)cc2)cc1`, the “inhibition” value was 10.9%.
`CC(C(=O)NCC(=O)Nc1ccc(F)c(F)c1F)N1CCN(c2ccc(O)cc2)CC1` (stereo not given): the IC50 is 54.3 µM (active).
Take `COc1cc(CN2CCN(C(=O)c3cccc4ccccc34)CC2)cc(OC)c1OC`: the “inhibition” value is 10.6%.
Consider `O=C1C(=Cc2cccc(O)c2O)SC(=S)N1CCCN1CCOCC1`, for which the “inhibition” value was 25.8%.
As to `CCOC(=O)c1[nH]c2ccc(F)cc2c1NC(=O)c1ccccc1C(=O)O`, the “inhibition” value was 25.5%.
For the compound `O=C(c1ccccc1F)N1CCN(Cc2ccccc2F)CC1`, the “inhibition” value is 13.3%.
Consider `COCc1cc(S(=O)c2ccc(Cl)cc2)nc(C)n1` (stereo not given), for which the “inhibition” value is 1.89%.
For `COc1cc(/C=N/Nc2nc3ccccc3s2)ccc1O`, the IC50 is 67.7 µM (active).
Regarding `CCOc1cc(/C=C2/N=C(C)C(C(=O)OC)=C2O)ccc1O`, the IC50 was 29.6 µM (active).
Take `CC[n+]1c(/C=C2\Sc3ccccc3N2C)ccc2cccc(C)c21`: the “inhibition” value is 10%.
`CC(=O)NN1C(=O)/C(=C/c2ccc(Br)o2)SC1=S`: the “inhibition” value was -2.96%.
With `CCOc1c(C=C(C#N)C#N)c2ccccc2n1CC`, the “inhibition” value is 19.6%.
Consider `O=C(CNCc1ccc(Cl)cc1)Nc1ccc2c(c1)OCCO2`, for which the “inhibition” value is 14.6%.
Regarding `CC(=O)Nc1ccc(NC(=O)C(C)OC(=O)COc2ccc(Nc3ccccc3)cc2)cc1` (stereo not given), the “inhibition” value is 25%.
The same measure, in the same setting: in the case of `COc1cc(OC)cc(C(=O)N2CCN(Cc3ccccc3Br)CC2)c1` it was 13.3%; in that of `COCCNCC(=O)Nc1ccc(C)c(S(=O)(=O)N2CCCCC2)c1`, 17.4%; in that of `NCC[C@H](O)C(=O)N[C@@H]1C[C@H](N)[C@@H](O[C@H]2O[C@H](CN)[C@@H](O)[C@H](O)[C@H]2O)[C@H](O)[C@H]1O[C@H]1O[C@H](CO)[C@@H](O)[C@H](N)[C@H]1O`, 0.86%.
In the case of `NC(=O)N/N=C/c1ccc(N2CCOCC2)s1`, the half-inhibitory concentration (IC50) was 45.8 µM (active).
As for `CCOCCCNCC(=O)NCC1CCCCC1`, the “inhibition” value is 19.1%.
As for `Nc1ccc(-c2nc3ccc(N)cc3o2)cc1`, the IC50 is 44.4 µM (active).
Consider `CN1C=CC(=CC=C2C=CC(=O)C=C2)C=C1`, for which the IC50 was 23.1 µM (active).
Regarding `CN1C(=O)/C(=C/C=C2/CCCN2C)N(C)C1=S`, the IC50 was 24.6 µM (active).
As to `O=S1(=O)N=C(Nc2ccc(O)cc2)c2ccccc21`, the IC50 was 29.2 µM (active).
Regarding `CC(/C=C/c1ccc(O)cc1)=N/O`, the IC50 is 11.8 µM (active).
As to `CC(=O)N1CCN(c2ccc(NCc3cccs3)cc2)CC1`, the IC50 was 14.7 µM (active).
For the compound `COc1cc(/C=N/NC(=O)CN(Cc2ccccc2)S(=O)(=O)c2ccc3c(c2)OCCO3)ccc1O`, the IC50 is 73 µM (active).
Turning to `COc1cc(/C=N/NC(=O)/C(=C/c2ccccc2)CCO)ccc1O`, the IC50 was 45.8 µM (active).
Regarding `NNc1ccc([N+](=O)[O-])c2[nH][nH]c(=O)c12`, the inhibition is -1.61% [at 10 µM].
As to `Clc1ccccc1-c1nc(/C=N/N2CCOCC2)c2ccccn12`, the IC50 was 44 µM (active).
Turning to `N#CC1(Nc2ccc3c4c(cccc24)CC3)CCCCC1`, the IC50 was 24.3 µM (active).
Same read-out and setting: in the case of `CCOC(=O)C1=C(COC(=O)/C=C/c2ccc(O)c(OC)c2)NC(=O)NC1C` (stereo not given) it was 53.1 µM (active); in that of `CCOCCCn1c(=O)c2ccccc2n2c(=S)[nH]nc12`, 16.1 µM (active); in that of `COc1cc(/C=C2\SC(=Nc3c(C)n(C)n(-c4ccccc4)c3=O)NC2=O)ccc1O`, 44.4 µM (active).
With `Oc1ccc(Br)cc1C=Nc1ccc2[nH]ncc2c1`, the IC50 was 48.2 µM (active).
With `CC1(C)OC(=O)C(=Cc2ccc(-c3ccc(S(N)(=O)=O)cc3)o2)C(=O)O1`, the “inhibition” value is -0.06%.
As for `C/C(=N\Nc1nc2ccccc2[nH]1)c1cccs1`, the IC50 was 28.4 µM (active).
For the compound `O=[N+]([O-])c1ccc(Oc2cccc3cccnc23)c([N+](=O)[O-])c1`, the “inhibition” value was 8.96%.
Take `CCN1CCN(CC(=O)N/N=C/c2cc(Br)cs2)CC1`: the “inhibition” value was 22.6%.
On to `O=c1[nH]c2ccccc2nc1/C=C/c1ccc(O)cc1`, for which the IC50 was 36.9 µM (active).
`CCOc1cc(/C=N/NC(=O)Nc2ccccc2)ccc1O`: the IC50 was 33 µM (active).
On to `Oc1ccccc1/C=N/n1c(-c2ccccc2)n[nH]c1=S`, for which the IC50 is 71.4 µM (active).
Consider `Oc1ccc(/C=N/NC(=S)NCC2CCCO2)cc1` (stereo not given), for which the IC50 was 28.5 µM (active).
Consider `CN(C)c1ccc(C=c2c3ccccc3n3c2cc(-c2ccc(Cl)cc2)[n+]3C)cc1`, for which the “inhibition” value was 23.3%.
For the compound `COC(=O)C1=C(C)N(Cc2ccco2)C(=O)/C1=C\c1ccc([N+](=O)[O-])cc1`, the “inhibition” value was 3.8%.
For `COc1ccc(S(=O)(=O)N2CCC(N3CCN(Cc4ccccc4)CC3)CC2)cc1`, the “inhibition” value is 24.6%.
Take `c1nc(SSc2ncnc3nc[nH]c23)c2[nH]cnc2n1`: the “inhibition” value is -4.3%.
`O=C(Nc1ccc(O)cc1)c1ccccc1OCc1ccccc1`: the IC50 is 44.8 µM (active).
With `O=C(Nc1ccc(N2CCCCCC2)cc1)c1ccc[nH]1`, the IC50 is 38.8 µM (active).
On to `Nc1nn2c(-c3ccccc3)cc(=O)[nH]c2c1N=Nc1ccc(O)cc1`, for which the IC50 was 70.9 µM (active).
Same read-out and setting: for `Cc1c(O)ccc(NC(=O)/C=C/c2ccccc2)c1C` the value was 37.7 µM (active).
Turning to `COc1ccc(C(C#N)=C2C=CC(=NO)C=C2)cc1`, the IC50 is 57.4 µM (active).
Regarding `C=CCn1c(=O)/c(=C/c2ccc(O)cc2)s/c1=C(/C#N)c1nnc2n1CCCCC2`, the IC50 is 58.7 µM (active).
In the case of `Nc1ccc(Nc2ccccc2)c(Cl)c1`, the IC50 was 15.9 µM (active).
Take `Cc1ccc(NC(=O)NC(=O)CN2CCN(c3ccc(O)cc3)CC2)c(C)c1`: the IC50 was 63.4 µM (active).
Take `COc1cc(/C=C/C(=O)OCC(=O)Nc2c(C)n(C)n(-c3ccccc3)c2=O)ccc1O`: the IC50 was 53.6 µM (active).
As for `CCOC(=O)C1CCCN(C2=NC(=O)/C(=C/c3ccc(O)c(OC)c3)S2)C1` (stereo not given), the IC50 is 22.8 µM (active).
Regarding `O=C1CCCCCN1Sc1ccccc1`, the “inhibition” value is 3.55%.
With `COc1cc(/C=N/NC(=O)c2ccc(N3CCCC3=O)cc2)ccc1O`, the IC50 was 31.5 µM (active).
`COc1cc(-c2nc3ccccc3s2)ccc1O`: the IC50 was 18.2 µM (active).
The same measure, in the same setting: in the case of `COc1cc(/C=N/N=C2\CC3CCC2(C)C3(C)C)ccc1O` (stereo not given) it was 45.7 µM (active).
Turning to `COc1cc(/C=N\NC(=O)c2ccc(Cn3nc([N+](=O)[O-])c(Cl)c3C)o2)ccc1O`, the IC50 was 33.9 µM (active).
Regarding `COc1ccc(-n2c(=O)c3c4c(sc3n3c(=S)[nH]nc23)CCCC4)cc1`, the IC50 is 30.3 µM (active).
On to `CC1(C)Nc2cccc3cccc(c23)N1`, for which the IC50 was 31.9 µM (active).
On the same count and under the same terms, for `O=C(N/N=C/c1ccc(O)cc1)c1cccc(C(F)(F)F)c1` the value was 69.2 µM (active).
Consider `O=C(O)c1cccc(N/N=C/c2cccs2)c1`, for which the IC50 was 62.5 µM (active).
Take `COc1cc(OC)c(C2Nc3cccc4cccc(c34)N2)c(OC)c1`: the inhibition was -13.7% [at 5 µM].
As to `COc1cc(/C=N/NC(=O)CCN2CCCCC2)ccc1O`, the half-maximal inhibitory concentration (IC50) was 34.3 µM (active).
Regarding `CCCN(CCC)CCCNC(=S)Nc1ccc2nc(N3CCCC3)cc(C)c2c1`, the “inhibition” value is 1.63%.
Take `CCN(CC)S(=O)(=O)c1ccc(N/N=C/c2ccc(O)cc2)nc1`: the IC50 is 38 µM (active).
Take `Cn1ccc(=Nc2ccc(NC(=O)c3ccc(N=c4ccn(C)c5ccc([N+](=O)[O-])cc45)cc3)cc2)cc1`: the “inhibition” value is 6.89%.
For the compound `COc1ccc(/C=N/NC(=O)CN2CCCCCCC2)c(C)c1C`, the “inhibition” value is 13.6%.
For the compound `COc1ccc(CNC(=O)CN(C)Cc2ccc(C(C)(C)C)cc2)cc1`, the “inhibition” value is 24.6%.
As for `Oc1ccc(/C=N/Nc2ccnc3cc(Cl)ccc23)cc1O`, the IC50 is 40.3 µM (active).
On to `OCCN(CCO)c1ccc2ccccc2c1`, for which the IC50 is 65 µM (active).
On to `Cn1cccc1/C=N/N1CCN(c2ccccn2)CC1`, for which the IC50 was 31.9 µM (active).
With `COc1cc(/C=N/NC(=O)c2ccc(-n3cccc3)cc2)ccc1O`, the IC50 was 22.3 µM (active).
As to `COc1cc(CN2CCN(C(=O)CC(C)C)CC2)cc(OC)c1O`, the “inhibition” value is 22.5%.
On the same count and under the same terms, for `Cc1cc(/C=N/Nc2ccc([N+](=O)[O-])cn2)c(C)n1-c1ccc(C(=O)O)cc1` the value was -11.8%.
With `CN1CCCCCC1=Nc1ccccc1C#N`, the “inhibition” value is 22.3%.
`O=C(/C=C/c1ccc(O)c(O)c1)c1ccc(S(=O)(=O)N2CCCCCC2)cc1`: the “inhibition” value was 29.4%.
In the case of `COc1cc(CNc2ccc3[nH]c(=O)[nH]c3c2)ccc1OCc1ccccc1F`, the “inhibition” value was 15.4%.
Still for that read-out and setting: in the case of `COc1ccc2c(-c3ccccc3)cc(N3CCOCC3)nc2c1` it was -30.5%.
As to `CC1CN(CCCCN2C(=O)c3ccccc3C2=O)CC(C)O1` (stereo not given), the “inhibition” value is 16.3%.
Regarding `Cc1ccc(/C=N/Nc2ccc(Cl)c(C(=O)O)c2)s1`, the IC50 is 67.4 µM (active).
For `COc1ccc(Br)cc1CN1CCN(Cc2c[nH]c3ccccc23)CC1`, the “inhibition” value is 23.5%.
On to `Cc1cccc(-n2c(=O)c3ccccc3n3c(=S)[nH]nc23)c1C`, for which the IC50 was 34 µM (active).
`O=C1NC(=S)S/C1=C\C=C\c1ccc([N+](=O)[O-])o1`: the “inhibition” value was 6.48%.
